High-throughput results as filed in PubChem.
Compounds with a hit are over-represented: about 0.4% of the library has one in this group of screens.
TRPV1 PAM: potentiators of human vanilloid receptor 1 (TRPV1); TRPV1-expressing cells, Fluo-8 calcium influx, capsaicin EC20 potentiation; 320,000 tested, 0.02% active; Q8NER1; potentiation, % at 8.33 µM; AID 540277; in the data active = potentiation above about 80%; inconclusive = between about 30% and that limit; note: 0% is about no effect
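Fluo-8 calcium influx in TRPV1-expressing cells, kinetic read (ex 480/em 520 nm). Compound added and read 3 min for agonist activity, followed by capsaicin at EC20 final and 2 min further read for enhancement.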
TRPML1 agonist: agonists of human TRPML1 channel; TRPML1-expressing cells, Ca2+ dye fluorescence, FDSS; activation, % (test concentration not listed); 410,000 tested, 0.12% active; in the data active = activation above about 50%; inconclusive = mostly about 30% to 49%; note: 0% is about no effect
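Kinetic FDSS Ca2+ read in Tet-induced TRPML1-DL cells (ABD Ca8 dye plus quencher, 45-90 min RT loading): baseline, then compound, then 110 s agonist window; EC80 agonist 54-4 at 4uM final added afterwards for a 110 s antagonist window.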
TRPML1 inh: inhibitors of human TRPML1 channel; Q9GZU1; TRPML1-inducible cells, Ca2+ dye fluorescence, FDSS; hits give low values; inhibition of EC80 agonist-evoked calcium signal; activity change, negative = inhibition, % (no concentration beside the values); 390,000 tested, 0.02% active; in the data active = activity change below about -50%; inconclusive = between about -30% and that limit;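 note: stimulus is agonist 54-4 at its EC80 concentration; % is set by controls: 0 for no effect and ±100 for the full control effect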
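Calcium fluorescence in TRPML1-DL cells induced overnight with Tet: a 110 s read after compound pin addition, then a 110 s antagonist read after challenge with 54-4 at 4 uM final (EC80).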
TRPV1 ag: activates the human vanilloid receptor TRPV1; activation, % at 8.33 µM; Q8NER1; AID 540275; TRPV1-expressing cells, Fluo-8 calcium influx, agonist mode; 320,000 tested, 0.19% active; in the data active = activation above about 80%; inconclusive = between about 30% and that limit; note: 0% is about no effect
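Cells expressing TRPV1 were dye-loaded with Fluo-8 and read kinetically: 10 s baseline, 3 min after compound (agonist portion), then 2 min after EC20 capsaicin (allosteric enhancer portion). Calcium-bound dye fluorescence at 480/520 nm.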
USP1-UAF1 inh: inhibitors of human USP1/UAF1 deubiquitinase | recombinant USP1/UAF1, Ub-Rhodamine cleavage fluorescence | Potency, µM (titrated, usually from 57.1 µM), without a hit: at the top dose activity change, negative = inhibition, usual class: inhibitors | 390,000 tested, 0.23% active | AID 743255; active = well fitted inhibition curve with a large enough effect; inconclusive = small, poorly fitted or top-dose-only effect; inactive = no such curve, though single readings can be large or run the other way; note: potency is the fitted concentration of half-maximal effect; % is set by controls: 0 for no effect and ±100 for the full control effect; nearly all actives have a fitted effect of over 60% in size
Target sequence (O94782 whole entry, looked up): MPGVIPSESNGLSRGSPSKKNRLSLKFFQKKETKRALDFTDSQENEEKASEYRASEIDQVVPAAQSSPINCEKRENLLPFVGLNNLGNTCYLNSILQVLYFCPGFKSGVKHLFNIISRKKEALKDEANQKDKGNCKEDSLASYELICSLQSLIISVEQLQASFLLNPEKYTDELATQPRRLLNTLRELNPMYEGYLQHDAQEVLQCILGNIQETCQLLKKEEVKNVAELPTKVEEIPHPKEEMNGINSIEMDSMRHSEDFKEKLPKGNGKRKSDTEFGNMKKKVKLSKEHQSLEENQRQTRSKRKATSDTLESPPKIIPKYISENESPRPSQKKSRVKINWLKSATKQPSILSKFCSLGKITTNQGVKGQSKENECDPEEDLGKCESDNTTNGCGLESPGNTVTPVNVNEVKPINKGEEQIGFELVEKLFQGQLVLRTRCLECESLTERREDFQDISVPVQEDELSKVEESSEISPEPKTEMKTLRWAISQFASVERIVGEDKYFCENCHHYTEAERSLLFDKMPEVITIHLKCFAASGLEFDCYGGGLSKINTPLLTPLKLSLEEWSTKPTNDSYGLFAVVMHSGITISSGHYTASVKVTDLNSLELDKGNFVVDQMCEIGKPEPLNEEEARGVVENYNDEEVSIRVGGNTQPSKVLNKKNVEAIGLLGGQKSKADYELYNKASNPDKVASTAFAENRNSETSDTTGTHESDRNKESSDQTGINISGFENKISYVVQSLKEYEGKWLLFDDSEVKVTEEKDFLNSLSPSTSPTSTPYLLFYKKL
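USP1/UAF1 complex (1 nM) preincubated 15 min at room temperature with compound, then Ub-Rho substrate (150 nM final) added. Kinetic fluorescence at 480/540 nm over 6 reads at 60 s intervals; 50 mM HEPES pH 7.8, 0.5 mM EDTA, 0.1 mg/ml BSA, 1 mM TCEP, 0.01% Tween-20.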
Numbers without * were called inactive; i = inactive; ? = inconclusive; nt = no result given.

SMILES	TRPV1 PAM	TRPML1 agonist	TRPML1 inh	TRPV1 ag	USP1-UAF1 inh
Cc1ncoc1C(=O)N1CCCC(C(=O)Nc2cccc(-c3ccc(F)cc3)c2)C1 (stereo not given)	-4.8	53.4*	-8.1	?	-13.6%
CN(C)CCNC(=O)c1ccc2nc(Cc3ccccc3)oc2c1	nt	0.5	7.7	nt	-6.9%
NC(=S)N=Nc1c(O)[nH]c2ccc(F)cc12	3.2	2.6	-12.2	-1.6	-18.7%
COc1cccc2cc(-c3nc4ccccc4[nH]3)c(=O)oc12	3.2	0.3	-4.7	3.9	-1.0%
COc1ccc2noc3c2c1C(=O)c1ccccc1-3	nt	79.3*	1.3	nt	3.98µM*
CCN1C(=O)/C(=C/C=C2/SCCN2C)SC1=S	-16.2	15.8	14.1	10.2	25.1µM*
COc1ccc(-c2cn3c4c(sc3n2)CCCC4)cc1	-17.5	-0.4	-2.4	80.7*	-23.6%
COc1ccc(NS(=O)(=O)c2cc(NC(=O)c3ccc(C)s3)ccc2N2CCOCC2)cc1	16.8	0.0	-14.1	88.2*	-7.8%
CN1/C(=C\C=O)C(C)(C)c2ccccc21	1.3	0.6	3.7	0.2	-0.4%
CC(C)n1c(-c2ccco2)csc1=Nc1cccnc1	-2.7	1.3	23.4	3.0	-21.7%
O=C(N/N=C/c1ccccc1Cl)c1[nH]c2ccc(Br)cc2c1-c1ccccc1	-2.3	70.9*	-20.6	6.5	?
CCN(CC)c1ccc2cc(-c3nc4ccccc4n3C)c(=O)oc2c1	nt	60.7*	13.6	nt	?
O=C(/C=C/c1ccc(Cl)cc1)NCCN1CCOCC1	-15.4	-0.4	-12.5	18.2	-12.7%
COc1ccc(CN=Cc2[nH]c3ccc(Br)c(Cl)c3c2O)cc1	-4.6	2.9	12.3	-0.9	14.1µM*
O=C(NCc1ccc(F)cc1)Nc1ccc(Cl)cc1	-10.6	0.4	39.3	80.0*	-5.9%
COc1nc(NCCO)nc(Nc2ccccc2F)n1	110.2*	0.8	24.9	-3.1	-9.5%
COc1cc(C(=O)OC(C)C(=O)N2CCCC2)cc2c1OCCO2 (stereo not given)	-0.5	0.3	-7.0	-0.2	-8.3%
Cc1cc(C)nc(N2CCCC(C(=O)Nc3ccc4c(c3)OCO4)C2)n1 (stereo not given)	6.8	1.5	45.3	82.7*	5.3%
CC(=O)c1cc2c(cc1NC(=O)Cn1nc(-c3ccc(C)cc3)ccc1=O)OCO2	-10.0	-0.8	0.2	10.2	0.0%
CCC(C)(C(=O)NC1CCCC1)N(C)C(=O)c1ccccn1 (stereo not given)	88.7*	1.7	16.9	5.4	2.6%
O=C1CN(C(=O)c2ccccc2)C(c2ccc(F)cc2)c2cc(Br)ccc2N1 (stereo not given)	-11.7	-1.4	-12.3	26.4	-6.5%
NC(=S)N=Nc1c(O)cc(O)c2[nH]c(=O)ccc12	nt	0.8	7.4	nt	17.8µM*
Nc1c(C(=O)NCC2CCCO2)c2nc3ccccc3nc2n1/N=C/c1ccncc1 (stereo not given)	nt	nt	nt	nt	-30.0%
CCN1CCN(S(=O)(=O)c2ccc(Cl)c(C(=O)Nc3ccccc3N3CCCC3)c2)CC1	-2.8	0.6	-1.8	14.2	-12.5%
COc1ccc(S(=O)(=O)/N=C2\C=C(Nc3ccc(O)cc3)C(=O)c3ccccc32)cc1	-0.3	4.5	44.9	?	7.08µM*
SMILES	TRPV1 PAM	TRPML1 agonist	TRPML1 inh	TRPV1 ag	USP1-UAF1 inh
CCc1ccc(S(=O)(=O)c2nnn3c2nc(N2CCC(C)CC2)c2cc(Cl)ccc23)cc1	nt	-0.9	-2.8	nt	-4.4%
CC(=O)[C@]1(O)Cc2c(O)c3c(c(O)c2[C@@H](O[C@H]2C[C@H](N)[C@H](O)[C@H](C)O2)C1)C(=O)c1ccccc1C3=O	nt	20.8	-11.7	nt	28.2µM*
CCN(CC)c1ccc2cc(C(=O)NCc3ccc(F)cc3)c(=N)oc2c1	-1.6	nt	nt	?	nt
Cc1cc(C)n(Cc2ccc(C(=O)O)cc2)n1	6.1	0.7	8.2	-3.5	-5.5%
COc1ccc(-c2nc(SCC(=O)NCc3ccccc3Cl)n[nH]2)cc1	nt	3.1	8.4	nt	-17.9%
O=S(=O)(NCC1(N2CCOCC2)CCCCC1)c1ccc(Cl)cc1C(F)(F)F	-13.8	80.8*	-11.7	15.1	-1.2%
CCN(CC)c1ccc2cc(C(=O)c3cccs3)c(=O)oc2c1	nt	84.3*	nt	nt	nt
COc1cc(CNCCSc2nnnn2C)cc(OC)c1OC	9.6	0.4	18.9	-3.2	-10.4%
COC(=O)c1ccc(NC(=O)CN2C(=O)CC(C)S(=O)(=O)c3ccccc32)cc1 (stereo not given)	4.0	-0.5	24.6	3.8	-12.3%
COc1cccc2c1C(=O)c1c(O)c3c(c(O)c1C2=O)C[C@@](O)(C(=O)CO)C[C@@H]3O[C@H]1C[C@H](N)[C@@H](O)[C@H](C)O1	nt	9.5	11.7	nt	28.2µM*
CCC(=O)Nc1ccc(N2CCOCC2)c(S(=O)(=O)Nc2ccc(OC)cc2)c1	-10.1	0.0	73.7	4.3	-6.5%
CCCOc1ccc(C2C(=O)N(C3CCC(C)CC3)CC(=O)N2CCc2ccccc2)cc1OC (stereo not given)	nt	0.6	9.9	nt	-11.1%
NC1=CC(=O)C(=O)c2ccccc21	nt	0.9	-9.1	nt	15.8µM*
COc1cccc(-n2c(=O)c3ccccc3n3c(=S)[nH]nc23)c1	3.9	-0.7	-50.7*	-1.1	-24.5%
CCOc1ccc(N=C2NC(=O)S/C2=C\c2ccc(Cl)cc2)cc1	2.6	0.7	-7.0	1.8	-5.3%
CC(=O)Nc1ccc(NC(=O)C(C)OC(=O)c2ccccc2NS(=O)(=O)c2cccs2)cc1 (stereo not given)	1.5	0.1	-3.8	-4.1	-13.2%
COc1ccc(OC)c2c1C(=O)c1ccccc1C2=O	13.0	11.0	-12.8	5.0	31.6µM*
CCCCN1C(=O)/C(=C/C=C2\Oc3ccccc3N2CC)SC1=S	25.8	?	4.6	?	?
Nc1ccc(Oc2ncccn2)cc1	-4.1	0.3	-7.1	-1.2	7.94µM*
Cc1nc2ccc(S(=O)(=O)NCC(=O)NCCc3ccc(Cl)cc3)cc2s1	?	-0.7	15.8	0.4	-10.8%
Cc1ccc(C)n1Cc1ccc(C(=O)O)cc1	10.8	0.8	-0.3	-2.2	25.1µM*
Cc1ccccc1NC1=C/C(=N\S(=O)(=O)c2cccs2)c2ccccc2C1=O	13.9	2.8	32.8	3.6	2.24µM*
Nc1ccc(O)c2c1C(=O)c1ccccc1C2=O	2.1	nt	nt	-2.4	-22.3%
CN(C)Cc1c(O)ccc2cc(-c3nc4ccccc4n3C)c(=O)oc12	-8.2	6.7	-10.1	8.5	-10.3%
O=C(O)CCc1c2ccc(=O)c(O)c-2oc2c(O)c(O)ccc12	nt	1.7	nt	nt	nt
COc1cccc2c1C(=O)c1c(O)c3c(c(O)c1C2=O)CC(O)(C(=O)CO)CC3OC1CC(N(C)C)C(O)C(C)O1 (stereo not given)	nt	11.9	-17.3	nt	?
O=C1c2ccccc2-c2onc3ccc(NCCCn4ccnc4)c1c23	-7.3	74.5*	5.7	?	28.2µM*
CCN(CC)c1ccc2cc(-c3nc4ccccc4[nH]3)c(=O)oc2c1	26.3	96.6*	?	151.5*	-19.7%
